Inconclusive results are not listed. Activity calls are given as the source filed them. The call rests on the fitted dose curve; in most records, active means well fitted inhibition curve with a large enough effect; inconclusive means small, poorly fitted or top-dose-only effect; inactive means flat fitted curve, though single readings scatter. Where a SMILES comes first, the peptide text is derived from it. [ ]: non-standard residue; d: D form. pGlu = O=C1CC[C@@H](C(=O)O)N1

The results in this text go back to PubChem BioAssay (NCATS).
On the % scale 0 is the no-effect control and ±100 the full control effect; potency means the concentration at half of the fitted maximal effect.

The subject of one test is CRL-7250. Nature of the test: Cytotoxic Profiling of Annotated Libraries Using Quantitative High-Throughput Screening (AID 1296008). Further: nearly all actives have a fitted effect of over 60% in size. The following applies: Five cell lines viability, CellTiter-Glo ATP luminescence, 48-72 h; max response: active compounds read low. In a few lines:
(§1)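 Cytotoxicity was measured as CellTiter-Glo ATP luminescence, read after 10 min at room temperature. Compound treatment of the cells lasted 48 or 72 hr at 37 degrees Celsius in a qHTS format.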
For the molecule `Cc1ccc(C(=O)C(=O)O)cc1C`, the max response is -7.54% (inactive).
On the same count and under the same terms, for `Nc1cc(C(F)(F)F)ccc1S` the value was -0.153% (inactive); for `NS(=O)(=O)c1ccc(N2CCCCS2(=O)=O)cc1`, -11.1% (inactive).
Consider `COc1cc2c(cc1OC)C(=O)CC2`, for which the molecule was called inactive.
For the molecule `COC(=O)c1c(Cl)c(Cl)c(C(=O)OC)c(Cl)c1Cl`, the max response is -7.84% (inactive).
Still for that read-out and setting: for `Cc1ccc(C(C)OC(=O)C2(C)CCC(C(=O)O)C2(C)C)cc1` (stereo unspecified) the value was 3.77% (inactive).
As for `Cc1cc(O)c(C)c(C)c1O`, the call was inactive.
As to `COCCOCC(OC)OC`, the max response was -5.92% (inactive).
For the molecule `CC(C)NC(=O)c1ccc(C=O)cc1`, the max response is -4.83% (inactive).
For `C[C@H](CN1CCCC1)C(=O)c1ccc(C(F)(F)F)cc1`, the max response was 3.63% (inactive).
The same measure, in the same setting: for `COCCc1ccc(OCC2CO2)cc1` (stereo unspecified) the value was 1.12% (inactive); for `CCCCCOc1ccccc1/C(=C\SC)n1ccnc1`, -4.59% (inactive); for `O=C1CCCc2c(O)cccc21`, -3.71% (inactive).
The same measure, in the same setting: for `O=C(O)Cc1ccccc1Oc1ccc(Cl)cc1Cl` the value was 1.12% (inactive).
Still for that read-out and setting: for `CC(CC(C#N)(c1ccccc1)C(C)C)N(C)C` (stereo unspecified) the value was -3.29% (inactive).
As for `CNC(=O)c1cnn(-c2nc(N)c3ncn([C@@H]4O[C@H](CO)[C@@H](O)[C@H]4O)c3n2)c1`, the max response was -10.9% (inactive).
In the case of `Nc1ccc2cc3ccc(N)cc3nc2c1`, the Potency was 7.5 µM (active).
Still for that read-out and setting: for `CCC1=C[C@@H]2CN(C1)Cc1c([nH]c3ccccc13)[C@@](C(=O)OC)(c1cc3c(cc1OC)N(C)[C@H]1[C@@](O)(C(=O)OC)[C@H](OC(C)=O)[C@]4(CC)C=CCN5CC[C@]31[C@@H]54)C2` the value was 0.0422 µM (active).
As for `COC(=O)CCCCC(CCSS/C(CCO)=C(\C)N(C=O)Cc1cnc(C)nc1N)SC(C)=O` (stereo unspecified), the molecule was called inactive.
As for `Oc1ccccc1-c1nnco1`, the outcome was inactive.
Take `Nc1ccc2c(c1)CN1C(=O)c3ccccc3C1=N2`: the Potency was 8.2 µM (active).
Regarding `CCN1CCCC1CN` (stereo unspecified), the max response was 3.84% (inactive).
On the same count and under the same terms, for `CO[C@@]1(NC(=O)CSC[C@@H](N)C(=O)O)C(=O)N2C(C(=O)O)=C(CSc3nnnn3C)CS[C@@H]21` the value was 1.25% (inactive); for `CCOC(=O)NNc1nncc2ccccc12`, -0.257% (inactive); for `Cc1oc(-c2ccccc2)nc1CCC(=O)c1ccc(CC2SC(=O)NC2=O)cc1` (stereo unspecified), -17.6% (inactive).
On to `CCCCN(CCN(CCCC)C(=O)N1CCOCC1)C(=O)N1CCOCC1`, for which the max response is -1.09% (inactive).
`CCCCCCCCCCCCCCCCCCNC(=O)OC1CCN(C(=O)OC[C@H](COC(=O)N(Cc2cccc[n+]2CC)C(=O)c2ccccc2OC)OC)CC1`: the Potency was 8.41 µM (active).
Take `CCN(CC)CCN`: the max response is 3.12% (inactive).
Still for that read-out and setting: for `CN1[C@@H]2CC[C@H]1CC(NC(=O)n1c(=O)[nH]c3ccccc31)C2` (stereo partly specified) the value was -3.19% (inactive).
Consider `O=C(Nc1ccc(S(=O)(=O)N2CCOCC2)cc1)c1cc(Cl)ccc1NS(=O)(=O)c1ccc(Cl)s1`, for which the max response is -9.47% (inactive).
As to `Nc1ncnc2c1ncn2Cc1c(F)cccc1Cl`, the max response was -8.42% (inactive).
Still for that read-out and setting: for `CN(C)C(=O)CNC(=O)Cc1ccccc1` the value was -7.63% (inactive).
Take `CCNC(=O)[C@@H]1CCCN1C(=O)[C@H](CCCN=C(N)N)NC(=O)[C@H](CC(C)C)NC(=O)CNC(=O)[C@H](Cc1ccc(O)cc1)NC(=O)[C@H](CO)NC(=O)[C@H](Cc1c[nH]c2ccccc12)NC(=O)[C@H](Cc1cnc[nH]1)NC(=O)[C@@H]1CCC(=O)N1` ([pGlu]HWSYGLRP-NHEt): the molecule was called inactive.
On the same count and under the same terms, for `CCC(=O)O[C@]1(C(=O)COC)[C@@H](C)C[C@H]2[C@@H]3CCC4=CC(=O)C=C[C@]4(C)C3(F)[C@@H](O)C[C@@]21C` (stereo partly specified) the value was “inactive”.
`c1ccc2occc2c1`: the max response was -10.5% (inactive).
The same measure, in the same setting: for `CCCCCCCCCCCCCCCCCCN(C)C` the value was -11.6% (inactive).
On to `CO[C@@H]1[C@@H](OC)[C@H](C)[C@@](O)(CC(=O)O)O[C@H]1[C@H](C)[C@H]1O[C@@]2(CC[C@@](C)([C@H]3CC[C@@](C)([C@@H]4O[C@@H]([C@H]5O[C@](C)(O)[C@H](C)C[C@@H]5C)C[C@@H]4OC4C[C@H](OC)[C@@H](OC)[C@H](C)O4)O3)O2)C[C@H](O)[C@H]1C` (stereo partly specified), for which the Potency was 0.944 µM (active).
Regarding `NS(=O)(=O)c1cc2c(cc1Cl)CN(C1CCCCC1)C2=O`, the max response was -6.27% (inactive).

In the next test the test system is HEK293. The test is described as above. The following applies: Five cell lines viability, CellTiter-Glo ATP luminescence, 48-72 h; max response: active compounds read low. Summed up: as §1
A general note: Cellular ATP, detected with luciferase, serves as a proxy for viable cell number.
With `Cc1ccc(C(=O)C(=O)O)cc1C`, the outcome was inactive.
On to `Nc1cc(C(F)(F)F)ccc1S`, for which the max response is -4.91% (inactive).
For `NS(=O)(=O)c1ccc(N2CCCCS2(=O)=O)cc1`, the result was inactive.
For `COc1cc2c(cc1OC)C(=O)CC2`, the max response was 3.36% (inactive).
Take `COC(=O)c1c(Cl)c(Cl)c(C(=O)OC)c(Cl)c1Cl`: the max response is -21.7% (inactive).
In the case of `Cc1ccc(C(C)OC(=O)C2(C)CCC(C(=O)O)C2(C)C)cc1` (stereo unspecified), the result was inactive.
Regarding `Cc1cc(O)c(C)c(C)c1O`, the molecule was called inactive.
Turning to `COCCOCC(OC)OC`, the max response was -49.7% (inactive).
In the case of `CC(C)NC(=O)c1ccc(C=O)cc1`, the call was inactive.
On to `C[C@H](CN1CCCC1)C(=O)c1ccc(C(F)(F)F)cc1`, for which the max response was -20.1% (inactive).
Still for that read-out and setting: for `COCCc1ccc(OCC2CO2)cc1` (stereo unspecified) the value was 1.88% (inactive).
With `CCCCCOc1ccccc1/C(=C\SC)n1ccnc1`, the Potency was 26.6 µM (active).
With `O=C1CCCc2c(O)cccc21`, the max response is -4.98% (inactive).
Regarding `O=C(O)Cc1ccccc1Oc1ccc(Cl)cc1Cl`, the max response is 3.66% (inactive).
Regarding `CC(CC(C#N)(c1ccccc1)C(C)C)N(C)C` (stereo unspecified), the call was inactive.
Same read-out and setting: for `CNC(=O)c1cnn(-c2nc(N)c3ncn([C@@H]4O[C@H](CO)[C@@H](O)[C@H]4O)c3n2)c1` the value was “inactive”.
With `Nc1ccc2cc3ccc(N)cc3nc2c1`, the Potency is 2.37 µM (active).
In the case of `CCC1=C[C@@H]2CN(C1)Cc1c([nH]c3ccccc13)[C@@](C(=O)OC)(c1cc3c(cc1OC)N(C)[C@H]1[C@@](O)(C(=O)OC)[C@H](OC(C)=O)[C@]4(CC)C=CCN5CC[C@]31[C@@H]54)C2`, the Potency is 0.0084 µM (active).
As to `COC(=O)CCCCC(CCSS/C(CCO)=C(\C)N(C=O)Cc1cnc(C)nc1N)SC(C)=O` (stereo unspecified), the call was inactive.
For the molecule `Oc1ccccc1-c1nnco1`, the outcome was inactive.
For the molecule `Nc1ccc2c(c1)CN1C(=O)c3ccccc3C1=N2`, the Potency was 5.8 µM (active).
As for `CCN1CCCC1CN` (stereo unspecified), the molecule was classed as inactive.
`CO[C@@]1(NC(=O)CSC[C@@H](N)C(=O)O)C(=O)N2C(C(=O)O)=C(CSc3nnnn3C)CS[C@@H]21`: the result was inactive.
In the case of `CCOC(=O)NNc1nncc2ccccc12`, the max response is -5.42% (inactive).
In the case of `Cc1oc(-c2ccccc2)nc1CCC(=O)c1ccc(CC2SC(=O)NC2=O)cc1` (stereo unspecified), the result was inactive.
With `CCCCN(CCN(CCCC)C(=O)N1CCOCC1)C(=O)N1CCOCC1`, the max response was -9.35% (inactive).
For the molecule `CCCCCCCCCCCCCCCCCCNC(=O)OC1CCN(C(=O)OC[C@H](COC(=O)N(Cc2cccc[n+]2CC)C(=O)c2ccccc2OC)OC)CC1`, the Potency is 7.5 µM (active).
In the case of `CCN(CC)CCN`, the max response is 2.25% (inactive).
The same measure, in the same setting: for `CN1[C@@H]2CC[C@H]1CC(NC(=O)n1c(=O)[nH]c3ccccc31)C2` (stereo partly specified) the value was -4.57% (inactive).
Regarding `O=C(Nc1ccc(S(=O)(=O)N2CCOCC2)cc1)c1cc(Cl)ccc1NS(=O)(=O)c1ccc(Cl)s1`, the molecule was classed as inactive.
Still for that read-out and setting: for `Nc1ncnc2c1ncn2Cc1c(F)cccc1Cl` the value was “inactive”.
For the molecule `CN(C)C(=O)CNC(=O)Cc1ccccc1`, the max response is -9.26% (inactive).
`CCNC(=O)[C@@H]1CCCN1C(=O)[C@H](CCCN=C(N)N)NC(=O)[C@H](CC(C)C)NC(=O)CNC(=O)[C@H](Cc1ccc(O)cc1)NC(=O)[C@H](CO)NC(=O)[C@H](Cc1c[nH]c2ccccc12)NC(=O)[C@H](Cc1cnc[nH]1)NC(=O)[C@@H]1CCC(=O)N1` ([pGlu]HWSYGLRP-NHEt): the max response is -8.7% (inactive).
Consider `CCC(=O)O[C@]1(C(=O)COC)[C@@H](C)C[C@H]2[C@@H]3CCC4=CC(=O)C=C[C@]4(C)C3(F)[C@@H](O)C[C@@]21C` (stereo partly specified), for which the max response is -13.2% (inactive).
Still for that read-out and setting: for `c1ccc2occc2c1` the value was -7.13% (inactive); for `CCCCCCCCCCCCCCCCCCN(C)C`, -2.54% (inactive).
On to `CO[C@@H]1[C@@H](OC)[C@H](C)[C@@](O)(CC(=O)O)O[C@H]1[C@H](C)[C@H]1O[C@@]2(CC[C@@](C)([C@H]3CC[C@@](C)([C@@H]4O[C@@H]([C@H]5O[C@](C)(O)[C@H](C)C[C@@H]5C)C[C@@H]4OC4C[C@H](OC)[C@@H](OC)[C@H](C)O4)O3)O2)C[C@H](O)[C@H]1C` (stereo partly specified), for which the Potency was 0.237 µM (active).
In the case of `NS(=O)(=O)c1cc2c(cc1Cl)CN(C1CCCCC1)C2=O`, the outcome was inactive.
